Measured values reported in paper PMC5540273 (PLoS ONE, 2017).

Tests used:
Conditions in all cases: concentration: 1 μM,replicates: in singlicate; n = 1
BMX = tested on: BMX
BRAF = tested on: BRAF
BRK = tested on: T1, BRK
T1 construct: gene PTK6

BRSK1 = tested on: BRSK1
BRSK2 = tested on: BRSK2
BTK = tested on: BTK
BUB1 = tested on: BUB1
CAMK1B = tested on: CAMK1B
CAMK1D = tested on: CAMK1D
CAMK1G = tested on: CAMK1G
CAMK1 = tested on: CAMK1
CAMK2A = tested on: CAMK2A
CAMK2B = tested on: CAMK2B
CAMK2D = tested on: CAMK2D
CAMK2G = tested on: CAMK2G
CAMK4 = tested on: CAMK4
CAMKK1 = tested on: CAMKK1
CAMKK2 = tested on: CAMKK2
CASK = tested on: CASK
CDC2L1 = tested on: T2, CDC2L1
T2 construct: gene CDK11B
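Also: KINOMEscan kinase panel screen.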

Row | SMILES | %Inh (BMX) [%] | %Inh (BRAF) [%] | %Inh (BRK) [%] | %Inh (BRSK1) [%] | %Inh (BRSK2) [%] | %Inh (BTK) [%] | %Inh (BUB1) [%] | %Inh (CAMK1B) [%] | %Inh (CAMK1D) [%] | %Inh (CAMK1G) [%] | %Inh (CAMK1) [%] | %Inh (CAMK2A) [%] | %Inh (CAMK2B) [%] | %Inh (CAMK2D) [%] | %Inh (CAMK2G) [%] | %Inh (CAMK4) [%] | %Inh (CAMKK1) [%] | %Inh (CAMKK2) [%] | %Inh (CASK) [%] | %Inh (CDC2L1) [%]
1 | NC(=O)c1ccc(-c2cc3ncnc(SCC(=O)O)c3s2)cc1 | 15 | 0 | 0 | 0 | 0 | 8 | 18 | 0 | 5 | 0 | 0 | 0 | 0 | 0 | 0 | 0 | 75 | 81 | 0 | 0
2 | CC(=O)Nc1nc2cnc(Nc3cc(NC(=O)c4cccc(CC(C)(C)C#N)c4)ccc3C)nc2s1 | 9 | 99.9 | 0 | 23 | 14 | 51 | 30 | 0 | 8 | 0 | 4 | 0 | 0 | 7 | 14 | 0 | 21 | 11 | 0 | 16
3 | COc1cccc(OC)c1C(=O)Nc1cccc(-c2nn3ccccc3c2-c2ccnc(Nc3cccc(F)c3)n2)c1 [GSK361065] | 21 | 17 | 19 | 0 | 16 | 0 | 11 | 0 | 13 | 0 | 19 | 27 | 6 | 0 | 0 | 0 | 4 | 0 | 15 | 0
4 | Cc1nnc(-c2ccc3occ(-c4ccc(S(C)=O)cc4)c3n2)o1 (centres unmarked) | 0 | 0 | 0 | 0 | 0 | 0 | 0 | 0 | 17 | 3 | 3 | 0 | 0 | 0 | 0 | 0 | 6 | 11 | 0 | 0
5 | CCn1c(-c2nonc2N)nc2cncc(CNC3CCNCC3)c21.Cl [SB-747651] | 0 | 10 | 0 | 4 | 0 | 14 | 48 | 30 | 22 | 0 | 19 | 0 | 0 | 5 | 17 | 71 | 1 | 16 | 16 | 0
6 | COC(=O)c1cccc(NC(=O)NC2CCN(c3ccnc(NCc4ccc(F)cc4)n3)CC2)c1 [GSK1379860] | 11 | 2 | 10 | 0 | 0 | 0 | 21 | 67 | 0 | 0 | 0 | 0 | 0 | 0 | 1 | 0 | 0 | 0 | 0 | 0
7 | CCN1CCN(CCCC(=O)Nc2n[nH]c3nc(-c4ccc(O)cc4)c(Br)cc23)CC1 [SB-731579] | 0 | 81 | 0 | 50 | 54 | 0 | 5 | 65 | 17 | 0 | 0 | 0 | 0 | 0 | 0 | 10 | 0 | 0 | 0 | 0
8 | Cc1cccc2c(-c3ccncc3)c(-c3ccc(F)cc3)nn12.Cl [GW461487] | 15 | 14 | 0 | 0 | 0 | 0 | 52 | 0 | 4 | 20 | 0 | 0 | 0 | 29 | 32 | 0 | 0 | 11 | 3 | 0
9 | Cl.c1ccc(Oc2ccc(Nc3ccnc4cc(-c5ccc(CN6CCNCC6)o5)ccc34)cc2)nc1 [GW567142] | 4 | 0 | 92.7 | 0 | 0 | 76 | 38 | 0 | 20 | 0 | 29 | 0 | 0 | 3 | 0 | 0 | 0 | 0 | 0 | 0
10 | N#Cc1cccc(C(=O)NC2CCN(c3ccnc(Nc4ccc(F)cc4)n3)C2)c1 (centres unmarked) [GSK1379708] | 6 | 0 | 16 | 0 | 0 | 0 | 31 | 0 | 5 | 0 | 9 | 0 | 0 | 0 | 0 | 0 | 0 | 0 | 15 | 0
11 | CN(c1ccccc1CNc1nc(Nc2ccc3c(c2)CC(=O)N3)ncc1C(F)(F)F)S(C)(=O)=O | 39 | 0 | 0 | 14 | 36 | 0 | 0 | 0 | 0 | 0 | 0 | 22 | 18 | 0 | 59 | 0 | 58 | 64 | 0 | 0
12 | C[C@@H]1CNc2c(sc3ccc4nc(-c5ccc(O)cc5)ccc4c23)C(=O)N1 | 14 | 0 | 0 | 48 | 72 | 0 | 58 | 13 | 0 | 16 | 16 | 35 | 36 | 32 | 23 | 30 | 40 | 58 | 0 | 0
13 | CSc1nccc(-c2c(-c3ccc(F)cc3)ncn2CCCN2CCOCC2)n1.Cl [SB-217146] | 0 | 4 | 0 | 0 | 0 | 0 | 14 | 0 | 12 | 0 | 6 | 0 | 0 | 0 | 0 | 0 | 0 | 0 | 0 | 0
